Measured values reported in ChEMBL document CHEMBL4513149, “CO-ADD screening of MMV (CH) - MMV compounds” (2021).
Potency and affinity values are given separately.

Experiments:
Staphylococcus aureus = conditions: Concentration 20 uM; ASSAY_TEST Inhibition of Bacterial Growth; detection method Absorption (OD600); MEDIA CAMHB; plate type 384well; NBS; CORNING #3640; time 18 hr
Escherichia coli = conditions: Concentration 20 uM; ASSAY_TEST Inhibition of Bacterial Growth; detection method Absorption (OD600); MEDIA CAMHB; plate type 384well; NBS; CORNING #3640; time 18 hr

Compound | Inhibition (Staphylococcus aureus) [%] | Inhibition (Escherichia coli) [%]
COc1ccc(-c2cc(NC(=O)c3ccc(F)cc3Cl)ccc2OC)cc1 | 17.79 | 8.24
CCCn1nnc(NC(=O)COc2ccc(C3CCCCC3)cc2)n1 | 2.73 | -2.31
CCn1ncc2c(NC3CCOCC3)c(CNC(=O)c3ccnn3C)c(C)nc21 | 5.59 | 3.03
OCCc1ccc(Nc2nccc(-c3nnc4ccccn34)n2)cc1 | 21.71 | 6.52
O=C(OCc1ccccc1)N1CCC(c2cc(-c3ccncc3)c(-c3ccc(F)cc3)[nH]2)CC1 | 3.21 | 4.05
CCCCc1ccc(C(=O)Nc2nccc3ccccc23)nc1 | 5.7 | -0.87
Cc1ccc(Oc2ccc(NC(=O)CNc3ccccc3N3CCCC3=O)cc2)cc1 | 5.88 | 6.72
COc1nc2ccc(Br)cc2cc1[C@@H](c1ccccc1)[C@@](O)(CCN(C)C)c1cccc2ccccc12.O=C(O)C(F)(F)F | 17.15 | 2.08
Nc1ncnc2c1c(-c1cnc3ccccc3c1)nn2CC1CCNCC1 | 3.94 | -4.76
CC(C)C(Oc1cccc2ccccc12)C(=O)O (stereo not given) | 10.48 | -2.25
O=C(NCCN1CCCC1)c1cc(NCCN2CCOCC2)nc2ccc(Cl)cc12 | 22.71 | 6.99
Cc1c[nH]c(CCNC(=O)c2cc(-c3ccc(Cl)cc3)cs2)n1 | 25.33 | 10.78
CC(Oc1ccccc1)C(=O)Nc1nc(-c2ccccn2)cs1 (stereo not given) | 40.18 | -10.82
CC1CCCN(C(=O)C(C)Nc2cc(Cl)ccc2N2CCOCC2)C1 (stereo not given) | 20.88 | 9.44
CCc1nc2ccc(Cl)cn2c1C(=O)NCc1ccc(N2CCC(c3ccc(OC(F)(F)F)cc3)CC2)cc1 [TELACEBEC] | 17.2 | 13.17
COc1ccc(-c2cnc3cnc(-c4cccc(OC(C)C)c4)cn23)cc1 | 6.79 | 4.77
N#Cc1ccc(-c2ccc(OCC(N)=O)cc2)cc1 | 6.41 | -3.93
COc1ccc(CN2CCOc3ccc(C(C)(O)CN(C)C)cc3C2)cc1C (stereo not given) | 19.53 | 9.29

Compound | Inhibition (Staphylococcus aureus) [%] | Inhibition (Escherichia coli) [%]
O=C1N(Cc2cc3ccccc3s2)CC2CN(Cc3ccccc3)CCN12 (stereo not given) | 3.35 | -5.97
O=C(Cn1ccnc1[N+](=O)[O-])NCc1ccccc1 [BENZNIDAZOLE] | 21.81 | 9.92
CCOC(=O)c1noc(N)c1-c1ccccc1 | 31.41 | 11.39
Cl.O[C@@H](c1cc(C(F)(F)F)nc2c(C(F)(F)F)cccc12)[C@H]1CCCCN1 | 45.36 | 15.86
O=C(Nc1ccnc(-c2cccnc2)n1)c1cc(C(F)(F)F)cc(C(F)(F)F)c1 | 15.63 | 6.19
CCOC(=O)c1c(NC(=O)c2c(F)c(F)c(F)c(F)c2F)sc(C(N)=O)c1C | 12.42 | 12.47
CCc1nc2ccc(C(=O)NCc3ccc4c(c3)OCO4)cn2c1N(C)Cc1cccs1 | 4.69 | -1.74
C[C@H](c1ccc2c(c1)CCCC2)N(C)c1ncc2c(N)nc(N)nc2n1 | 64.04 | 11.2
O=C(Nc1ccccc1-c1nc2c(C(=O)O)cccc2o1)c1ccccc1 | 12.25 | -2.2
COc1ccc(-c2cncc3ccc(C(=O)NCCCn4ccnc4)nc23)cc1 | 13.71 | 12.75
OCc1ccc(-c2cncc(Nc3cccc(Cl)c3)c2)cc1 | 14.66 | 10.9
COc1ccc(-c2nn(C(C)C)c3ncnc(N)c23)cc1OC | 14.97 | -0.52
N#CCN(CCCCN1CCN(c2ccc(F)cc2)CC1)C(=O)OCc1ccccc1 | 23.36 | 7.95
Cc1cc(Cl)c(S(=O)(=O)N2CCCC2)cc1OCC(=O)NC1CCCCC1 | 7.56 | 0.73
c1ccc(Oc2ccc(-c3cc(C4CCOCC4)[nH]n3)cc2)cc1 | 24.63 | 11.25
CCC(Sc1nc2ccccc2o1)C(=O)Nc1nccs1 (stereo not given) | 18.2 | 11.9
FC(F)(F)c1nnc2ccc(Cl)nn12 | 14.72 | 1.56
